Where “and” joins values, the source holds several entries; their conditions need not be identical. Equal entries are not always repeated. About 2,000 (36%) of roughly 5,500 compounds were called active. Not shown: some 18% with an inconclusive outcome. Cut-off read from the data, not from the text of the source: active = normalized growth mostly below about 0.91 (no sharp cut-off); inconclusive = no clear call, values can overlap the other calls; inactive = mostly above about 0.92. This is one part of the list. Some compounds were tested as several samples or in several runs, with calls that do not always agree.
Experiment: chemical genetic growth profiling, strain panel (AID 1159580);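 note: tested at 20 µM; growth read once vehicle control cultures reached saturation at 30 °C; 1 = growth at the plate median or of vehicle wells; lower values mean less growth of the strain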
Conditions: growth OD

Measured: normalized growth

Cc1nc2sccn2c(=O)c1CCN1CCC(=C(c2ccc(F)cc2)c2ccc(F)cc2)CC1
active: S. cerevisiae deletion strains, locus YBR021W, strain FUR4, stronger effect = lower value 0.338 | S. cerevisiae deletion strains, locus YCL029C, strain bik1, stronger effect = lower value 0.885 | S. cerevisiae deletion strains, locus YDL035C, strain GPR1, stronger effect = lower value 0.536 | S. cerevisiae deletion strains, locus YDL074C, strain BRE1, stronger effect = lower value 0.395 | S. cerevisiae deletion strains, locus YDL101C, strain DUN1, stronger effect = lower value 0.758 | S. cerevisiae deletion strains, locus YDL134C, strain PPH21, stronger effect = lower value 0.404 | S. cerevisiae deletion strains, locus YDL192W, strain arf1, stronger effect = lower value 0.844 | S. cerevisiae deletion strains, locus YDR162C, strain NBP2, stronger effect = lower value 0.0773 | S. cerevisiae deletion strains, locus YDR318W, strain mcm21, stronger effect = lower value 0.865 | S. cerevisiae deletion strains, locus YDR388W, stronger effect = lower value 0.222 | S. cerevisiae deletion strains, locus YDR502C, strain sam2, stronger effect = lower value 0.832 | S. cerevisiae deletion strains, locus YEL061C, strain CIN8, stronger effect = lower value 0.672 | S. cerevisiae deletion strains, locus YER002W, strain NOP16, stronger effect = lower value 1.21 [resistant] | S. cerevisiae deletion strains, locus YER155C, strain BEM2, stronger effect = lower value 0.897 | S. cerevisiae deletion strains, locus YER167W, strain BCK2, stronger effect = lower value 0.692 | S. cerevisiae deletion strains, locus YGL086W, strain mad1, stronger effect = lower value 0.808 | S. cerevisiae deletion strains, locus YGL248W, strain PDE1, stronger effect = lower value 0.511 | S. cerevisiae deletion strains, locus YGR078C, strain PAC10, stronger effect = lower value 0.695 | S. cerevisiae deletion strains, locus YGR135W, strain pre9, stronger effect = lower value 0.683 | S. cerevisiae deletion strains, locus YGR252W, strain gcn5, stronger effect = lower value 0.487 | S. cerevisiae deletion strains, locus YHR079C, strain IRE1 (second series), stronger effect = lower value 0.902 | S. cerevisiae deletion strains, locus YHR200W, strain rpn10, stronger effect = lower value 0.914 | S. cerevisiae deletion strains, locus YIL066C, strain RNR3, stronger effect = lower value 0.571 | S. cerevisiae deletion strains, locus YIL073C, strain SPO22, stronger effect = lower value 0.279 | S. cerevisiae deletion strains, locus YIR030C, strain dcg1, stronger effect = lower value 0.917 | S. cerevisiae deletion strains, locus YJL187C, strain SWE1 (second series), stronger effect = lower value 0.547 | S. cerevisiae deletion strains, locus YJR043C, strain POL32, stronger effect = lower value 0.69 | S. cerevisiae deletion strains, locus YKL190W, strain CNB1, stronger effect = lower value 0.604 | S. cerevisiae deletion strains, locus YKR001C, strain vps1, stronger effect = lower value 0.139 | S. cerevisiae deletion strains, locus YLR039C, strain RIC1, stronger effect = lower value 0.303 | S. cerevisiae deletion strains, locus YLR058C, strain SHM2, stronger effect = lower value 0.613 | S. cerevisiae deletion strains, locus YLR262C, strain YPT6, stronger effect = lower value 0.289 | S. cerevisiae deletion strains, locus YLR268W, strain sec22, stronger effect = lower value 0.624 | S. cerevisiae deletion strains, locus YLR330W, strain CHS5, stronger effect = lower value 0.833 | S. cerevisiae deletion strains, locus YLR342W, strain FKS1 (second series), stronger effect = lower value 0.56 | S. cerevisiae deletion strains, locus YLR418C, strain cdc73, stronger effect = lower value 0.451 | S. cerevisiae deletion strains, locus YML016C, strain PPZ1, stronger effect = lower value 0.65 | S. cerevisiae deletion strains, locus YML032C, strain rad52, stronger effect = lower value 0.825 | S. cerevisiae deletion strains, locus YMR223W, strain ubp8, stronger effect = lower value 0.816 | S. cerevisiae deletion strains, locus YNL067W, strain RPL9B, stronger effect = lower value 0.72 | S. cerevisiae deletion strains, locus YNL175C, strain NOP13, stronger effect = lower value 1.28 [resistant] | S. cerevisiae deletion strains, locus YNL197C, strain WHI3, stronger effect = lower value 1.19 [resistant] | S. cerevisiae deletion strains, locus YNL233W, strain BNI4, stronger effect = lower value 0.573 | S. cerevisiae deletion strains, locus YNL307C, strain MCK1, stronger effect = lower value 0.863 | S. cerevisiae deletion strains, locus YNL322C, strain KRE1, stronger effect = lower value 0.67 | S. cerevisiae deletion strains, locus YNR052C, strain pop2, stronger effect = lower value 0.773 | S. cerevisiae deletion strains, locus YOL006C, strain TOP1, stronger effect = lower value 0.138 | S. cerevisiae deletion strains, locus YOR061W, strain CKA2, stronger effect = lower value 0.646 | S. cerevisiae deletion strains, locus YOR069W, strain VPS5, stronger effect = lower value 0.861 | S. cerevisiae deletion strains, locus YOR184W, strain ser1, stronger effect = lower value 0.729 | S. cerevisiae deletion strains, locus YPL055C, strain LGE1, stronger effect = lower value 0.268 | S. cerevisiae deletion strains, locus YPR163C, strain tif3, stronger effect = lower value 0.722 | S. cerevisiae deletion strains, locus YPR167C, strain met16, stronger effect = lower value 0.906 | S. cerevisiae deletion strains, strain wtn01, stronger effect = lower value 0.776 | S. cerevisiae strains, strain wild type, stronger effect = lower value 0.592
0.132 (active) and 0.945 (inactive): S. cerevisiae deletion strains, locus YGR229C, strain SMI1, stronger effect = lower value
0.732 (active) and 0.816 (inactive): S. cerevisiae deletion strains, locus YNL153C, strain GIM3, stronger effect = lower value
0.36 (active) and 0.998 (inactive): S. cerevisiae deletion strains, locus YJR075W, strain HOC1, stronger effect = lower value
0.802 (active) and 0.999 (inactive): S. cerevisiae deletion strains, locus YDR150W, strain NUM1, stronger effect = lower value
0.65 (active) and 1.01 (inactive): S. cerevisiae deletion strains, locus YAL013W, strain DEP1, stronger effect = lower value
inactive: S. cerevisiae deletion strains, locus YAL040C, strain CLN3, stronger effect = lower value 1 | S. cerevisiae deletion strains, locus YBR229C, strain ROT2, stronger effect = lower value 0.992 | S. cerevisiae deletion strains, locus YCL061C, strain MRC1 (second series), stronger effect = lower value 1 | S. cerevisiae deletion strains, locus YDL185W, strain tfp1, stronger effect = lower value 1.01 | S. cerevisiae deletion strains, locus YDR101C, strain arx1, stronger effect = lower value 0.945 | S. cerevisiae deletion strains, locus YDR363W, strain ESC2, stronger effect = lower value 1.01 | S. cerevisiae deletion strains, locus YER110C, stronger effect = lower value 1 | S. cerevisiae deletion strains, locus YGL078C, strain dbp3, stronger effect = lower value 1 | S. cerevisiae deletion strains, locus YHR079C, strain IRE1, stronger effect = lower value 0.959 | S. cerevisiae deletion strains, locus YHR094C, strain hxt1, stronger effect = lower value 1 | S. cerevisiae deletion strains, locus YIL125W, strain kgd1, stronger effect = lower value 1 | S. cerevisiae deletion strains, locus YJL134W, strain LCB3, stronger effect = lower value 1.01 | S. cerevisiae deletion strains, locus YJL168C, strain set2, stronger effect = lower value 0.998 | S. cerevisiae deletion strains, locus YJR066W, strain TOR1, stronger effect = lower value 0.965 | S. cerevisiae deletion strains, locus YKL009W, strain mrt4, stronger effect = lower value 0.967 | S. cerevisiae deletion strains, locus YKL068W, stronger effect = lower value 0.999 | S. cerevisiae deletion strains, locus YKL085W, strain MDH1 (second series), stronger effect = lower value 0.992 | S. cerevisiae deletion strains, locus YKL085W, strain MDH1, stronger effect = lower value 0.992 | S. cerevisiae deletion strains, locus YLR102C, strain apc9, stronger effect = lower value 0.999 | S. cerevisiae deletion strains, locus YLR113W, strain HOG1, stronger effect = lower value 0.979 | S. cerevisiae deletion strains, locus YLR371W, strain rom2, stronger effect = lower value 0.978 | S. cerevisiae deletion strains, locus YML124C, strain tub3, stronger effect = lower value 1 | S. cerevisiae deletion strains, locus YMR078C, strain ctf18, stronger effect = lower value 1 | S. cerevisiae deletion strains, locus YNL183C, strain NPR1, stronger effect = lower value 0.935 | S. cerevisiae deletion strains, locus YNL250W, strain rad50, stronger effect = lower value 0.988 | S. cerevisiae deletion strains, locus YNL271C, strain bni1, stronger effect = lower value 0.992 | S. cerevisiae deletion strains, locus YNL298W, strain CLA4, stronger effect = lower value 0.999 | S. cerevisiae deletion strains, locus YOL012C, strain htz1 0.498 | S. cerevisiae deletion strains, locus YOL147C, strain pex11, stronger effect = lower value 0.984 | S. cerevisiae deletion strains, locus YOR083W, strain WHI5 (second series), stronger effect = lower value 0.985 | S. cerevisiae deletion strains, locus YOR136W, strain idh2, stronger effect = lower value 0.94 | S. cerevisiae deletion strains, locus YOR144C, strain elg1, stronger effect = lower value 1.01 | S. cerevisiae deletion strains, locus YOR231W, strain MKK1, stronger effect = lower value 0.999 | S. cerevisiae deletion strains, locus YOR316C, strain cot1, stronger effect = lower value 0.996 | S. cerevisiae deletion strains, locus YPL256C, strain CLN2, stronger effect = lower value 0.962 | S. cerevisiae deletion strains, locus YPR119W, strain clb2, stronger effect = lower value 1.01 | S. cerevisiae deletion strains, locus YPR141C, strain kar3, stronger effect = lower value 0.997
0.354 (active) and 0.987 (inactive): S. cerevisiae deletion strains, locus YJL095W, strain BCK1, stronger effect = lower value
0.65 (active) and 0.981 (inactive): S. cerevisiae deletion strains, locus YHR030C, strain SLT2, stronger effect = lower value
0.637 (active) and 1.1 (inactive): S. cerevisiae deletion strains, locus YNL128W, strain TEP1, stronger effect = lower value
0.733 (active) and 1 (inactive): S. cerevisiae deletion strains, locus YMR263W, strain SAP30, stronger effect = lower value
0.206 (active) and 1.03 (inactive): S. cerevisiae deletion strains, locus YMR307W, strain GAS1, stronger effect = lower value
